# Rows were chosen to be rich in hits. Some 27% of all compounds tested hit in one or more screens of this group.
# CYP2C9 inhib – inhibitors of human CYP2C9. inhibition, % at 5 µM. 96,000 tested, 20% active. CYP2C9 Supersomes, luciferin-H conversion, luminescence. P11712;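 active = blocking of liver enzyme CYP2C9 beyond about 50% at 5 µM, limit read from the data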
# Target sequence (P11712 whole entry, looked up): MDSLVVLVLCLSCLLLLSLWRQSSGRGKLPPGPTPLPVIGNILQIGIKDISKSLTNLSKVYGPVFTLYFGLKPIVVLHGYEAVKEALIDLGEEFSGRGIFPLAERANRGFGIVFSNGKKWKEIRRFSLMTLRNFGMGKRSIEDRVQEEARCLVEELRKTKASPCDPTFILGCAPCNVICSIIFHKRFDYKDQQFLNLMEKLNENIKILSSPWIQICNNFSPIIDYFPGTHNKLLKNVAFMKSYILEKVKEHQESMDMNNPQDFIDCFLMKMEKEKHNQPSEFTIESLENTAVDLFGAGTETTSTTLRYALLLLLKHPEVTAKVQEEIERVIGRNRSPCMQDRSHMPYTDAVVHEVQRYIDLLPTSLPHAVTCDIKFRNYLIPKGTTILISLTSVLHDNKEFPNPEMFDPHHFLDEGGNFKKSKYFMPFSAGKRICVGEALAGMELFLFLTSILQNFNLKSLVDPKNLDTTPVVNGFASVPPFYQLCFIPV
# CYP2C19 inh – human CYP2C19 inhibition | CYP2C19 Supersomes, luciferin-H EGE luminescence, 30 min | AID 778 | 96,000 tested, 21% active | inhibition, % at 5 µM;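 active = CYP2C19 inhibition above a set limit at 5 µM in the primary screen, cut at about 50% in these data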;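 also: plate controls were negative control wells for no effect and 2.5 mM tranylcypromine positive control for full effect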
# CYP2C9 activ – increases human cytochrome P450 2C9 activity. P11712. recombinant CYP2C9, luciferin-H conversion, luminescence; active compounds read high; factor 1 = untreated enzyme, 0 = blocked. activation factor at 5 µM. 96,000 tested, 1.4% active. AID 1024;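 active = activation factor of 2 or more for CYP2C9 at a 5 µM dose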;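 also: 0 = sulfaphenazole-blocked wells and 1 = vehicle-only wells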
# sEH inhibitor – blocks human soluble epoxide hydrolase activity | AID 707 | 91,000 tested, 0.34% active | recombinant human sEH enzymatic activity assay | inhibition, % at 2 µM | P34913; in the data active = inhibition above about 80%
# sEH act – activators of human soluble epoxide hydrolase | P34913 | purified human sEH enzymatic activity, activator screen | activation, % at 2 µM | 91,000 tested, 0.04% active | AID 717; in the data active = activation above about 37%
# CYP2C19 act – increases human CYP2C19 enzyme activity | activation factor at 5 µM | 96,000 tested, under 10 active | AID 1025 | recombinant CYP2C19, luciferin-H EGE luminescence; active compounds read high; 0 = fully inhibited enzyme, 1 = untreated enzyme | P33261;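 active = activation factor of at least 2 at 5 µM in the primary screen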;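 also: 0 = wells with 2.5 mM tranylcypromine and 1 = vehicle-only wells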
# The depositor's hits bear a star; . = not tested or not shown.
SMILES,CYP2C9 inhib,CYP2C19 inh,CYP2C9 activ,sEH inhibitor,sEH act,CYP2C19 act
CCOC(=O)C1CN(S(=O)(=O)c2ccccc2)CCN1S(=O)(=O)c1ccccc1 (stereo unspecified),70*,94*,0.3,6,-7,0.1
COc1cccc(C(=O)O/N=C(\N)c2ccncc2)c1,70*,82*,0.3,-7,5,0.2
N/C(=N\OC(=O)c1cccc(F)c1)c1ccccc1,-3,0,1,6,-2,1
Cc1cc(C)c(C(=O)CSC2=NC(N)=C(C#N)C3(CCCCC3)C2C(N)=O)cc1C (stereo unspecified),7,41,0.9,0,0,0.6
Cc1nnc(NC(=O)CCC(=O)N2CCN(CCc3ccccc3)CC2)s1,2,2,1,.,.,1
CC1=C(C(=O)N(C)Cc2ccccc2)C2(CCC(C)CC2)OC1=O (stereo unspecified),.,.,.,-13,13,.
CCOC(=O)NC1(C(F)(F)F)C(=O)N(Cc2ccccc2)C2=C1C(=O)CC(C)(C)C2 (stereo unspecified),4,71*,1,4,-2,0.3
CCOC(=O)c1cc(NC(=O)N2CCCc3ccccc32)c(C)nc1C,49,34,0.5,0,-1,0.7
O=C(CCc1ccc(S(=O)(=O)N2CCOCC2)cc1)Nc1ccc(N2CCOCC2)cc1,-9,-21,1.1,-1,3,1.2
O=C(COc1ccc(-n2cnnn2)cc1)N1CCN(c2ccc(F)cc2)CC1,2,-2,1,-30,30,1
O=C(c1cccc(C(F)(F)F)c1)N1CCN(C2CCCCC2)CC1,29,38,0.7,-3,6,0.6
Cc1nc(=O)c(-c2ccccc2)c(C)n1-c1ccc(O)cc1,-2,54*,1,5,-5,0.5
Cc1cc(NC(=O)CCC(=O)N(CC(=O)NC2CCCC2)Cc2ccccc2Cl)no1,58*,41,0.4,24,-24,0.6
CN(C(=O)COc1cccc(Br)c1)C1CCS(=O)(=O)C1 (stereo unspecified),1,11,1,-15,15,0.9
CC1Cc2ccccc2N1C(=O)CSc1ccccc1 (stereo unspecified),-4,96*,1,4,-2,0
c1ccc(COc2ccc(CNn3cnnc3)cc2)cc1,24,25,0.8,7,-6,0.8
O=C(CSc1nc2c(c(=O)n1-c1ccccc1)SCC2)N1CCOCC1,3,-2,1,.,.,1
CC(C)(C)C(=O)NCCN1CCN(C(=O)C(C)(C)C)CC1,.,.,.,-1,4,.
Cc1cc(NC(=O)Cn2cnc3c2c(=O)n(C)c(=O)n3C)n(-c2ccccc2)n1,-2,-14,1,6,-3,1.1
COC(=O)C(C)Sc1nc(-c2ccc(OC)cc2)nc2c1c(=O)n(C)c(=O)n2C (stereo unspecified),.,.,.,7,-6,.
CCOc1cccc(-c2nnc3sc(-c4cccs4)nn23)c1,58*,60*,0.4,.,.,0.4
CCOc1ccc(-c2cc(CCCC(=O)NCc3ccco3)no2)cc1,19,2,0.8,.,.,1
O=C(O)c1ccc(Sc2nnc(-c3cccc(Br)c3)o2)c([N+](=O)[O-])c1,66*,-33,0.3,4,-4,1.3
O=C(Nc1ccncc1)c1cncc(Br)c1,30,87*,0.7,8,-5,0.1
CCC(=O)c1ccc(OCCSc2ncccn2)cc1,-10,-1,1.1,-33,28,1
SMILES,CYP2C9 inhib,CYP2C19 inh,CYP2C9 activ,sEH inhibitor,sEH act,CYP2C19 act
O=C(CS(=O)(=O)c1cccc(C(F)(F)F)c1)Nc1ccccc1Cl,-87,60*,1.9,-3,5,0.4
O/N=C1\CCCc2nnc3c(c21)CCCC3,-193,1,2.9*,.,.,1
CSc1cccc(NC(=O)Nc2ccc(Cl)cc2)c1,4,10,1,82*,-82,0.9
CCCCOC(=O)C1C2C=C[C@]3(CN(CCCOC)C(=O)[C@H]13)O2 (stereo partly specified),-3,0,1,-20,18,1
CCN(CC(=O)NC1CCCCCC1)S(=O)(=O)c1ccccc1,21,28,0.8,8,-8,0.7
Cc1ccnc(NC2OC(=O)c3ccccc32)c1 (stereo unspecified),-16,16,1.2,-5,7,0.8
Cc1c(NC(=O)C(C)Sc2n[nH]c(N)n2)c(=O)n(-c2ccccc2)n1C (stereo unspecified),-12,-6,1.1,-16,14,1.1
CCN(CC)S(=O)(=O)c1ccc(NC(=O)COc2c(OC)cccc2OC)cc1,36,22,0.6,13,-14,0.8
CCCC(C)c1nnc(NC(=O)C2CCCO2)s1 (stereo unspecified),-11,2,1.1,7,-2,1
O=C(O)CSc1nc2ccc(Cl)cc2[nH]1,2,-19,1,8,-9,1.2
CCC(C)(C(=O)NC1CCCC1)N(Cc1ccco1)C(=O)c1ccc2c(c1)OCO2 (stereo unspecified),21,38,0.8,2,-1,0.6
COc1ccccc1NS(=O)(=O)CC12CCC(CC1=O)C2(C)C (stereo unspecified),-87,77*,1.9,-14,13,0.2
Cc1cc(C(=O)CSc2nnc(-c3ccccc3F)o2)c(C)n1Cc1cccs1,78*,96*,0.2,16,-16,0
O=C(O)CSc1nnnn1-c1ccc2c(c1)OCCO2,4,-18,1,-7,6,1.2
CCNc1oc(COc2ccccc2F)nc1C#N,39,96*,0.6,4,-6,0
CCOC(=O)/C(=N/Nc1ccc(C)cc1)S(=O)(=O)c1ccc(Cl)cc1,90*,69*,0.1,0,2,0.3
CC(=O)N1CCc2cc(NS(=O)(=O)c3cccs3)ccc21,89*,62*,0.1,0,2,0.4
COc1ccc(C2Nc3ccc4ccccc4c3-c3c2c(=O)oc2ccccc32)cc1 (stereo unspecified),83*,12,0.2,-2,3,0.9
Cn1c(CSCc2ccccc2Cl)nnc1SCC(=O)Nc1nccs1,61*,49,0.4,4,-1,0.5
CS(=O)(=O)N(CC(=O)N1CCCCCC1)c1ccc(Br)cc1,37,77*,0.6,3,-4,0.2
O=C(NCC(F)(F)F)Nc1cccnc1,.,.,.,13,-12,.
O=C(CCCSc1nc(-c2ccco2)cc(C(F)(F)F)n1)NCc1cccs1,80*,26,0.2,27,-30,0.7
CCOC(=O)N1CCN(C(=O)Cc2ccc(Cl)cc2)CC1,64*,54*,0.4,.,.,0.5
CCOC(=O)C1CCCN(C(=O)c2cccs2)C1 (stereo unspecified),18,39,0.8,-6,9,0.6
Cc1cccc(OCC(=O)NCc2ccncc2)c1C,55*,74*,0.4,12,-13,0.3

# From PubChem
